Out of some 310,000 compounds screened, about 2,200 (0.71%) showed an effect of 50% or more. Effects have a minus sign here. Only a selection was taken, and strong results are over-represented in it overall.
biological target: human ether-à-go-go-related gene (hERG) potassium channel (human, UniProt Q12809); test: primary screen, population patch clamp on CHO cells stably expressing hERG; higher = less effect of the substance
Description: Briefly, Chinese hamster ovary (CHO) cells stably expressing the hERG channel were dislodged from tissue culture flasks and dispensed into PPC plates. […] During the recording, background leak currents were estimated by a 100 ms step to -80 mV from an initial holding potential of -70 mV and subtracted from the subsequent current measurement. The campaign was conducted in two phases using slight differences in recording protocol. In the first phase, the initial voltage pulse used a 100 ms step to -30 mV from a holding potential of -70 mV, a 2 s conditioning step to +25 mV, and a 2 s test step to -30 mV. During the second phase of the screen, the potential during the conditioning step was raised to +45 mV. In both phases of the campaign, a secondary voltage pulse was applied using the same parameters as the second phase initial pulse. The initial and secondary pulses were applied in the absence of compound, and upon application of 1 μM and 10 μM test concentrations. Small molecule effects on hERG current density were quantified by […].

Sequence of human ether-à-go-go-related gene (hERG) potassium channel (Q12809 whole entry, looked up): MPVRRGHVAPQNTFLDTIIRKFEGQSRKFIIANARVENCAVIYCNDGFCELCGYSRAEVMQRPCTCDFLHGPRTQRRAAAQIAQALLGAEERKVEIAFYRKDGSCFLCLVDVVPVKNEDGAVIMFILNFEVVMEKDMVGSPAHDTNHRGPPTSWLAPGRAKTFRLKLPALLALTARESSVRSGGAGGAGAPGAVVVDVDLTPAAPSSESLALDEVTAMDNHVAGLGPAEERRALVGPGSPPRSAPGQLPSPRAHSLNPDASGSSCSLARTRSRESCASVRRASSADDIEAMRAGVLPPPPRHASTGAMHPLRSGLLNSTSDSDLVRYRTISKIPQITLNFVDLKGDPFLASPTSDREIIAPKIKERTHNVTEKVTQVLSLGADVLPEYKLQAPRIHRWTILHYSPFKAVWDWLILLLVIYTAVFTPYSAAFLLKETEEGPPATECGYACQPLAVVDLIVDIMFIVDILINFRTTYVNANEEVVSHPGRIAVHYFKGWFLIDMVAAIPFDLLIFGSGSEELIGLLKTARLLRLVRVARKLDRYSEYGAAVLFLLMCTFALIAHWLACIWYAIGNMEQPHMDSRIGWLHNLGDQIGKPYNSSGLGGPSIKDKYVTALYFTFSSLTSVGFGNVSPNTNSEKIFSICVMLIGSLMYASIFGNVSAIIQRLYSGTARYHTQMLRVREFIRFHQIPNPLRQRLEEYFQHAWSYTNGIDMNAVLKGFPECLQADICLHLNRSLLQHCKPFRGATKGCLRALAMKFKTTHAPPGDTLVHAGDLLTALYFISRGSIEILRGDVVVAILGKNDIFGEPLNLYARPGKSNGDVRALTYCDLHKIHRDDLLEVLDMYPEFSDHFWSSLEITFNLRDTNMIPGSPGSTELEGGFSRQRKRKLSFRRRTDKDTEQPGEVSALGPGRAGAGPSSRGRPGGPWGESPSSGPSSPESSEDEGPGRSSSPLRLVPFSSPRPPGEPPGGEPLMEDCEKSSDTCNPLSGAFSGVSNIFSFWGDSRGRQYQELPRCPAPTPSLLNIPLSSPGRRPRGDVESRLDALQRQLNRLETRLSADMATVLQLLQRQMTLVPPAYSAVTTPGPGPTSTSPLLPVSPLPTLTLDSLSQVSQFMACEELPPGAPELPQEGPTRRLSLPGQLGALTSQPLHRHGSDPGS

SMILES | hERG current change (%, negative = inhibition) at 1uM [%]
COC(=O)c1ccc2c(c1)C(C)(C)C(/C=C/c1ccccc1O)=[N+]2C.[I-] | -7.78
Cc1cccc(NC(=O)CNC(=O)COc2ccc(-c3ccc(C#N)cc3)cc2)c1C | 8.38
Cc1ccc2nc(C)n(-c3ccc(F)cc3)c(=O)c2c1 | 19
CN1CCN(S(=O)(=O)c2cccc(C(=O)Oc3cccc(C#N)c3)c2)CC1 | 11.8
Cc1cc(=O)oc2cc(OC(C)C(=O)NC3CCN(Cc4ccccc4)CC3)ccc12 (stereo not drawn) | -52.6
CN1CCN(Cc2ccccc2Sc2ccccc2)CC1.O=C(O)/C=C\C(=O)O | -68.1
C[C@H](NC(=O)N1CCn2c1nc1ccccc12)C(=O)NCCc1ccccc1 | 17.4
O=C(NCc1ccco1)c1ccc2c(=O)n(CC3CCCO3)c(=S)[nH]c2c1 (stereo not drawn) | 4.98
CCOc1ccccc1OCCOCCN1CC(C)OC(C)C1 (stereo not drawn) | 2.22
COC(=O)c1ccc(CSc2nncn2C)cc1 | -4.1
COc1cccc(N2CCN(Cc3nc(N)nc(Nc4ccccc4OC)n3)CC2)c1 | 10.2
COc1ccccc1C(=O)Nc1ccnn1C1CCN(Cc2ccccc2OCCO)CC1 | -79.5
Clc1ccc2c(N3CCOCC3)ccnc2c1 | 0.204
CCc1ccc(C(=O)OCC(=O)Nc2cccc(S(=O)(=O)NC3=NCCCCC3)c2)cc1 | 7.29
COc1ccc(Nc2nc(N)nc(CN(C)C3CCCCC3)n2)cc1 | -17.9
CC(C)OCCCN1CN(S(=O)(=O)c2ccc(Cl)cc2)c2nc3ccccc3nc21 | 13.8
CCOC(=O)Cn1c(=O)oc2cc(S(=O)(=O)N(C)c3cccc(C)c3)ccc21 | -1.77
CC(C)NC(=O)NS(=O)(=O)c1cnccc1NC1CC2CCC1C2 (stereo not drawn) | 9.06
Cc1ccc(-c2cc(C(F)(F)F)n3nc(C(=O)Nc4ccon4)cc3n2)cc1C | 7.99
CCCCC(=O)N1CCN(c2ccc(OC)cc2[N+](=O)[O-])CC1 | -54.5
OC1(Cc2cc(-c3ccccc3)no2)CCN(CCCc2ccccc2)CC1 | -55.5

SMILES | hERG current change (%, negative = inhibition) at 1uM [%]
COc1cccc(-c2nc(CS(=O)(=O)CC(=O)NCCCN3CCc4ccccc4C3)c(C)o2)c1 | -56.3
Cc1nn(C)c(=O)c(N)c1-c1cc(-c2ccc(Cl)c(Cl)c2)n[nH]1 | 12.9
O=C(c1ccc2c(=O)n(CC3CCCO3)c(=S)[nH]c2c1)N1CCN(c2ccccc2)CC1 (stereo not drawn) | 3.81
COc1ccc(C2CCCN2C(=S)Nc2cccc(Cl)c2C)cc1OC (stereo not drawn) | 2.08
Cc1c(-c2ccccc2)oc2c(C(=O)OCC(=O)Nc3cccc(F)c3)cccc2c1=O | 5.94
COc1cccc2c3c(c(C)nc12)CCN3c1ccccc1 | -8.76
CCN(CC)C(=O)CN(c1cccc(OC)c1)S(=O)(=O)c1ccc(C)cc1 | 13.2
CNC(=O)c1ccccc1NC(=O)c1ccc(C)c(S(=O)(=O)N2CCCCC2)c1 | -2.21
O=C(Nc1c(C(=O)N2CCC(N3CCCCC3)CC2)oc2ccccc12)c1c(F)cccc1F | -5.22
CC(C)Cc1ccc(C(C)C(=N)N)cc1.Cl (stereo not drawn) | 10.2
O=C(Nc1ccccc1F)N(CCCN1CCOCC1)Cc1cc2cc3c(cc2[nH]c1=O)OCCO3 | 9.36
Nc1ccccc1C(=O)NCc1ccccc1 | 1.59
Cc1ccc(Nc2nc(N)nc(CN3CCCCCC3)n2)c(C)c1 | -21.7
COc1ccc(-n2nnnc2SCC(=O)Nc2nnc(C)s2)cc1OC | -7.62
CCN(CC)S(=O)(=O)c1ccc(Cl)c(C(=O)Nc2nncs2)c1 | 15.1
Oc1[nH]c2ccccc2c1N=Nc1nc2ccccc2s1 | -3.26
O=C(CN1C(=O)CCSc2ccccc21)Nc1ccc2c(c1)OCO2 | -4.53
CN(C)c1ccc(/C=C(\NC(=O)c2ccccc2)C(=O)NCCCn2ccnc2)cc1 | 9.45
COc1ccc(-c2cc(-c3ccc(C)cc3)nc(SCc3nnc(-c4ccccc4)o3)c2C#N)cc1OC | 8.98
OC(COc1ccccc1)CN1CCN(C(c2ccccc2)c2ccccc2)CC1 (stereo not drawn) | -24.1
CCOc1cc(/C=N/NC(=O)c2cccnc2)cc(Br)c1OCC(N)=O | -69.4

SMILES | hERG current change (%, negative = inhibition) at 1uM [%]
CCOC(=O)c1c(CN2CCCCC2)n(C)c2cc(Br)c(O)cc12 | -68.8
O=C(Nc1ccccc1)C1=C[C@H](c2ccccc2)C[C@H](OCCCCO)O1 | 12.7
O=C1NN(c2ccc(Cl)c(Cl)c2)C(=O)/C1=C/c1ccc(-c2ccccc2C(=O)O)o1 | 13
CC(=O)N1CCN(Cc2nc3cc([N+](=O)[O-])ccc3n2C)CC1 | 14
O=[N+]([O-])c1ccc(N2CCN(C(=S)NCc3ccc(Cl)cc3)CC2)cc1 | 12.9
CCCCC(=O)Nc1ccc2c(c1)nc(CN1CCN(C(=O)OCC)CC1)n2C | 13.1
CC[C@]12CCCN3CCc4c(n(c5ccccc45)[C@@](O)(C(=O)OC)C1)[C@@H]32 | -85.4
CC(COc1ccccc1)N1CCC(CO)(CCc2ccccc2)CC1 (stereo not drawn) | -84.8
Cc1nc2nc(SCC(=O)N3CCOCC3)nn2c(C)c1Cc1c(F)cccc1Cl | 3.11
O=C(c1ccc(OC2CCN(Cc3ccc(F)cc3)CC2)cc1)N1CCCC1 | 7.68
Cc1cc(C)nc(N2CCC(C(=O)NC3CCCCCC3)CC2)n1 | 0.0346
COc1ccc(/C=N\NC(=O)c2ccccc2)cc1COc1ccc(F)cc1 | 4.81
CCOC(=O)C1(Cc2cccc(F)c2)CCN(CCCn2cccn2)CC1 | -51.2
CCOC(=O)c1c(CN(CC)CC)oc2ccc(OC)cc12 | -25.8
COc1ccc(CN2CCN(Cc3ccc(C)cc3)C(CCO)C2)cc1OC (stereo not drawn) | -13.3
O=C(CN1CCN(Cc2ccccc2F)CC1)Nc1ccccc1Cl | 8.26
Cc1cccc(OCC(=O)N2CCN(Cc3ccc([N+](=O)[O-])cc3)CC2)c1.O=C(O)C(=O)O | -60.5
O=C(c1ccco1)N1CCN(C(=S)NCc2ccc(F)cc2)CC1 | -3.27
Cc1c(NC(=O)C(C)Oc2ccc(Br)cc2Cl)c(=O)n(-c2ccccc2)n1C (stereo not drawn) | -1.81
CCCCC(c1nnnn1C1CCCC1)N1CCN(C(=O)c2ccco2)CC1.Cl (stereo not drawn) | -13.5
COc1ccc(CN2CCC(C(=O)c3cccc(Cl)c3)CC2)cc1 | -66.8
